# Test results reported in PubChem BioAssay (EPA / NIEHS).
# Calls of active or inactive are those of the source. How the source made its calls: active means hit-call score of the fitted dose curve at least 0.9, where 1 is the maximum; inactive means score below 0.9.
# Read-out: UDP glucuronosyltransferase (UGT1A6), UGT1A6 (gene 54578)
# Assay: LTEA_HepaRG_UGT1A6: Life Technologies and Expression Analysis (LTEA) Assay for UDP glucuronosyltransferase (UGT1A6) using HepaRG (AID 2283539)
# Conditions: mRNA level, 48 h; actives raise or lower the signal
# Description: LTEA_HepaRG is a cell based, multiplexed-readout assay that uses HepaRG, a human liver cell line, with measurements taken at 48 hours after chemical dosing on a 96-well plate.LTEA_HepaRG_UGT1A6 is one of 102 assay component(s) measured in the LTEA HepaRG cell culture assay. It is a marker of NR mediated metabolism.Data from the assay component LTEA_HepaRG_UGT1A6 was analyzed into 1 endpoint. This assay endpoint, LTEA_HepaRG_UGT1A6, was analyzed with bidirectional fitting relative to DMSO as the negative control and baseline of activity. Using a type of inducible reporter, measures of mRNA induction for gain or loss-of-signal activity can be used to understand regulation of transcription factor activity. To generalize the intended target to other relatable targets, this assay endpoint is annotated to the transferase intended target family, where the subfamily is glucuronosyltransferase.
# A total of 1060 chemcials from the ToxCast library were tested in eight-point concentration-response experiments. Cell culture and cytotoxicity assays were conducted at Thermo Fisher Scientific's Custom Services facility (Madison, WI). A single lot of human HepaRG cells (Thermo Fisher Scientific, Frederick, MD) was used for the cell culture experiments. 96-well format collagen type I coated plates of human HepaRG cells were prepared using established methods. Briefly, cryopreserved HepaRG cells were thawed, plated at a density of approximately 100,000 cells/well in HepaRG Thaw, Plate, and General Purpose media (HPRG770, Thermo Fisher Scientific), and incubated for 48 hours. 0.5% DMSO was selected as vehicle control to balance the requisite need of DMSO in HepaRG cultures to maintain differentiation (for example, baseline metabolism, proportions of hepatocytes vs. cholangiocytes), while enabling further hepatic receptor pathway activation (for example, PXR and CAR) in response to chemical exposure. 48 hours after plating, the culture medium was replaced with HepaRG Serum-Free Incudtion Media. Cells were exposed to each test chemical in duplicate and maintained in CO2 incubators for another 48 hours. Chemical plates were thawed to room temperature and 200x concentrations of treatment groups were prepared. 8-point conentration-reponse curves were made with the highest exposure at 100 uM, followed by half-log dilutions, all in 0.5% DMSO. Each test plate contained variouse controls, induction positive controls (1mM phenobarbital), cytotoxicity positive controls ([…] aflatoxin B1), vehicle controls (0.5% DMSO), and total lysis controls (0.5% DMSO). Cell morphology images were taken using an Essen IncuCyte FLR automated microscope, with six 96-well plates imaged in about 24 minutes. Images were captured and exported and JPEG files. Spent culture media was transfered to black-well plates for the LDH assay, and remaining media was sorted at -80 C for later use. Cells were treated with RLT buffer and frozen until shipped for gene expression analysis. Total RNA was isolated from the cell suspension in 75 uL of Buffer RLT (Qiagen, Germantown, MD 20874) by Quintiles/Expression Analysis (Durham, NC) using a custom isolation procedure. Total RNA from each plate well was transferred to a preamplification plate. Fluidigm's 96.96 Dynamic ArrayTM (Fluidigm, Amsterdam, the Netherlands) technology was used for gene expression analyses by quantitative reverse transcription polymerase chain reaction (qRT-PCR, performed by Quintiles/Expression Analysis, Durham, NC)89. Standard TaqManTM Assays (Applied Biosystems/ThermoFisher Scientific, Foster City, CA) were used to assess the expression of 93 genes selected based on their selectivity and sensitivity to important hepatic receptors known to be modulated by environmental chemicals; importance in human hepatocyte functionality; and hepatotoxicity. […]
Structure (SMILES),outcome,AC50
CC(C)(C)OOC(C)(C)CCC(C)(C)OOC(C)(C)C,inactive,
Clc1ccccc1Cl,inactive,
[O-][Cl+]O,inactive,
c1ccc(NNc2ccccc2)cc1,inactive,
Nc1ccc(Cl)cc1N,,54.9 µM (active)
O=Cc1ccco1,inactive,
Clc1ccc(Cl)c(Cl)c1,,9.92 µM (active)
O=C(Nc1ccccc1)c1ccccc1I,inactive,
OCCCBr,inactive,
CC(C)N(Cc1ccccc1)C(=O)C(C)(C)C,inactive,
Nc1ccc(Oc2ccc(N)cc2)cc1,inactive,
O=C(N[C@H](c1ccccc1)[C@@H]1CN2CCC1CC2)c1c(Cl)ccc(C(F)(F)F)c1Cl,,68.2 µM (active)
N#CC(Br)(Br)C(N)=O,inactive,
Cc1cc(N=Nc2ccccc2C)ccc1N,,12.2 µM (active)
[As]#[In],inactive,
CCCCOC(=O)c1ccccc1C(=O)OCc1ccccc1,inactive,
OCCOCCO,inactive,
CC(C)(OOC(C)(C)c1ccccc1)c1ccccc1,inactive,
N#CC(Br)Br,inactive,
CN(C)c1ccccc1,inactive,

Structure (SMILES),outcome,AC50
CCNS(=O)(=O)C(F)(F)C(F)(F)C(F)(F)C(F)(F)C(F)(F)C(F)(F)C(F)(F)C(F)(F)F,inactive,
c1ccc(C2CO2)cc1 (stereo not given),inactive,
ClCCOCCCl,inactive,
O=[N+]([O-])c1ccc(Oc2ccc(Cl)cc2Cl)cc1,inactive,
Brc1ccc(Oc2ccccc2)cc1,inactive,
CNC(=O)Oc1cccc2c1OC(C)(C)C2,inactive,
CCCCC(CC)COC(=O)c1ccc(C(=O)OCC(CC)CCCC)c(C(=O)OCC(CC)CCCC)c1 (stereo not given),inactive,
c1ccc2c(c1)-c1cccc3cccc-2c13,inactive,
Cc1ccc(N)c(N)c1,inactive,
CC(C)(O)c1cnn2c(-c3ccc(F)c(-c4c(F)cccc4C#N)c3)cnc2n1,inactive,
O=P(OCCCl)(OCCCl)OCCCl,inactive,
c1ccc(N=Nc2ccccc2)cc1,inactive,
Nc1ccc(Cc2ccc(N)cc2)cc1,inactive,
CCCCCCCCCCCCCN1CC(C)OC(C)C1 (stereo not given),inactive,
O=[N+]([O-])C(Br)(CO)CO,inactive,
C=CCc1ccc2c(c1)OCO2,inactive,
Oc1ccc2ccc3cccc4ccc1c2c34,inactive,
Cc1ccc(N=C=O)cc1N=C=O,inactive,
CCC(C)c1ccc(O)cc1 (stereo not given),inactive,
Cn1cc(-c2ccccc2)c(=O)c(-c2cccc(C(F)(F)F)c2)c1,inactive,
